1 compound from PubChem BioAssay AID1788 (Vanderbilt High Throughput Screening Facility, 2009) can be followed below.

This experiment concerns Phorbol Ester (mouse). The experiment in a line: PubChem AID 1788. The settings on record: MDS Pharma lead profiling panel, radioligand binding, at 10 µM, active compounds read high.

A number with no mark means an inactive call. The rule behind the calls is not given here.

For the compound `CCOC(=O)N1CCC(NCCNC(=O)c2ccccc2C)CC1`, the inhibition is 25%.

The inhibition is how much of the control response was suppressed.
